In PubChem BioAssay AID493008 (The Scripps Research Institute Molecular Screening Center, 2010) one finds activation data, which are given here for 21 compounds.

The structures appear in SMILES notation. The whole screen tested about 340,000 compounds, of which about 800 (0.24%) were called active.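 The calls were made as follows: active = activation above the mean over all tested compounds plus 3 SD (cut at about 30% in these data); inactive = the rest.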 The sample as a whole holds a higher share of actives than the screen did.

The assay addresses Troponin I, cardiac muscle (Homo sapiens) + Troponin T, cardiac muscle (Homo sapiens) + Troponin C, slow skeletal and cardiac muscles (Homo sapiens) (UniProt P19429+P45379+P63316). Briefly: cardiac RTF calcium sensitivity activators, primary screen, biochemical, IANBD-TnC fluorescence, EC20 calcium (AID 493008).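 Also: rise in fluorescence read as greater calcium sensitivity of cardiac thin filaments.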 The conditions noted are these: IANBD-labeled TnC RTF fluorescence at EC20 calcium; at 7.2 µM; hits give high values; 0% EC20 calcium, 100% full calcium.
For `CCN(CC)CCCC(C)n1c2nc(=O)[nH]c(=O)c-2nc2cc(Cl)ccc21` (stereo unspecified), the activation was 1960% (active).

On to `CCN(CC)c1ccc(C(=O)Nn2c(C)nc3ccccc3c2=O)cc1`, for which the activation was 8.65% (inactive).

Regarding `Cc1nc(N)sc1-c1ccccc1`, the activation was -3.97% (inactive).

As for `CN(C)c1ccc(/C=C2\NC(=S)N(Cc3ccccc3)C2=O)cc1`, the activation was 66% (active).

On to `O=S(=O)(c1cccc(-c2cn3ccccc3n2)c1)N1CCCC1`, for which the activation was -1.73% (inactive).

Turning to `CCOC(=O)c1ccccc1OC(=O)Oc1ccccc1C(=O)OCC`, the activation was 0.28% (inactive).

`NS(=O)(=O)c1ccc(N=Nc2c(O)[nH]c3ccc(Br)cc23)cc1`: the activation is -6.02% (inactive).

For the compound `Cc1cc(-c2n[nH]c(=S)n2/N=C/C(Br)=C/c2ccccc2)n[nH]1`, the activation is 0.67% (inactive).

For `N#C/C(=C/c1ccc(N2CCOCC2)o1)C(=O)N1CCOCC1`, the activation was 64.8% (active).

Regarding `CN(CCc1ccccc1)C(=O)c1cccc(NC(=O)Cc2cccc(NC(=O)C3CCCN(C(=O)CCc4ccccc4)C3)c2)c1` (stereo unspecified), the activation is -0.28% (inactive).

Turning to `CN(C)c1ccc(C=C2C(=O)OC3(CCCC3)OC2=O)cc1`, the activation was -3.77% (inactive).

For `CCCNCc1cc(OCC)c(OCC(=O)Nc2ccccc2)cc1Br`, the activation is 4.49% (inactive).

As to `COC(=O)Cc1c(-c2[nH]c3ccccc3c2CC(=O)OC)[nH]c2ccccc12`, the activation was 0.63% (inactive).

As to `COCCNC(=O)c1onc(CSc2cccc(C)c2)c1C(=O)O`, the activation is 2.19% (inactive).

For `O=C(N[C@H]1C/C=C\C(c2cccc(F)c2)N(Cc2ccccc2)C(=O)C1)OCC1c2ccccc2-c2ccccc21` (stereo partly specified), the activation is -0.43% (inactive).

As for `CCOC(=O)c1ccccc1CN1C(=O)c2ccccc2S1(=O)=O`, the activation is 6.29% (inactive).

As for `COc1ccccc1N(CC(=O)Nc1ccc(C)cc1Cl)S(=O)(=O)c1cccs1`, the activation was -7.85% (inactive).

`CCOc1ccc(C2c3[nH]c4ccccc4c3CCN2Cc2cccn2-c2ncccn2)cc1` (stereo unspecified): the activation is 1.17% (inactive).

As for `C=CCn1c(SCC(=O)c2c(N)n(C)c(=O)n(C)c2=O)nc2sc(CC)cc2c1=O`, the activation is 1.89% (inactive).

On to `CC1(C)CN(c2ccc(-c3ccnc4ncnn34)cc2)C1=O`, for which the activation is 2.76% (inactive).

Regarding `COc1ccc(OC)c(S(=O)(=O)Nc2cccc(-c3ccc4nncn4n3)c2)c1`, the activation is -5.2% (inactive).
